From PubChem BioAssay (EPA / NIEHS) come the findings set out here.

Experiment [1] is described as follows: CCTE_Padilla_ZF_Score.Spine: CCTE's 144 Hour Post-fertilization zebrafish Assay Score for Spine Malformation, Padilla Lab (AID 2284407). The gist of the method:
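Wild-type zebrafish embryos, one per well in Hanks' solution, dosed at 6–8 hpf in sealed plates at 26C, 14:10 h light:dark; rinsed at 5 dpf. Two blinded assessors scored spinal defects by stereomicroscopy at 6 dpf; fitted versus DMSO.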

Experiment [2] can be described thus: CCTE_Padilla_ZF_Score.Swim_bladder: CCTE's 144 Hour Post-fertilization zebrafish Assay Score for Swim Bladder Malformation, Padilla Lab (AID 2284408). In outline:
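Wild-type zebrafish embryos, one per well in 10% Hanks', dosed at 6–8 hpf, sealed, reared at 26C and rinsed at 5 dpf. Blinded assessors scored uninflated swim bladder by stereomicroscopy at 6 dpf, relative to DMSO.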

Experiment [3] is described as follows: CCTE_Padilla_ZF_Score.Position: CCTE's 144 Hour Post-fertilization zebrafish Assay Score for Position, Padilla Lab (AID 2284409). In outline:
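Wild-type zebrafish embryos (with chorions) exposed singly from 6–8 hpf in sealed wells of Hanks' solution at 26C, rinsed at 5 dpf. At 6 dpf, blinded assessors scored abnormal water-column position by brightfield stereomicroscopy, relative to DMSO.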

Experiment [4] in a line: CCTE_Padilla_ZF_Score.Living: CCTE's 144 Hour Post-fertilization zebrafish Assay Score for Viability, Padilla Lab (AID 2284410).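 Also: larval death at 6 dpf judged by absent heartbeat or coagulation.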 The gist of the method: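 Wild-type zebrafish embryos were exposed singly from 6–8 hpf in sealed wells of Hanks' solution at 26C, then rinsed at 5 dpf. At 6 dpf, blinded assessors scored mortality (no heartbeat or coagulation) by stereomicroscopy, fitted against DMSO.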

Experiment [5] in a line: CCTE_Padilla_ZF_Score.Tail: CCTE's 144 Hour Post-fertilization zebrafish Assay Score for Tail Malformation, Padilla Lab (AID 2284414). In outline: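 Wild-type zebrafish embryos, one per well in 200 uL 10% Hanks', dosed at 6-8 hpf, sealed, and kept at 26 C on a 14:10 h light cycle. Chemical was rinsed out at 5 dpf. Blinded brightfield scoring of tail defects followed at 6 dpf.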

Experiment [6] in a line: CCTE_Padilla_ZF_Score.Blood_pooling: CCTE's 144 Hour Post-fertilization zebrafish Assay Score for Blood Pooling, Padilla Lab (AID 2284415). The gist of the method:
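Wild-type outbred zebrafish embryos, one per well in 10% Hanks', exposed from 6–8 hpf in sealed plates at 26C on 14:10 h light:dark, rinsed at 5 dpf. Blinded stereomicroscope scoring of blood pooling at 6 dpf; gain-of-signal versus DMSO.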

The nature of experiment [7]: CCTE_Padilla_ZF_Score.Any: CCTE's 144 Hour Post-fertilization zebrafish Assay Score for Any Mortality or Malformation, Padilla Lab (AID 2284416). The gist of the method: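 Wild-type zebrafish embryos with chorions, one per well in 10% Hanks' from 6–8 hpf, dosed in sealed plates at 26 C, 14:10 h light:dark; rinsed at 5 dpf; blinded scoring at 6 dpf for death or malformation, versus DMSO.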

In experiment [8] the test system is SRY-box transcription factor 17 (SOX17) Protein Expression, Deisenroth Lab, SOX17 (gene 64321). Nature of the experiment: CCTE_Deisenroth_DEVTOX-GLR_Endo_SOX17: CCTE's DevTox GLR-Endo Assay Evaluation of SRY-box transcription factor 17 (SOX17) Protein Expression, Deisenroth Lab (AID 2284413). The gist of the method:
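Seed RUES2-GLR cells 24 h; start endoderm differentiation; dose at 0 and 24 h (1 nM - 200 uM, 10 points); fix at 48 h, stain nuclei, image 5 fields/well; compute SOX17+/total cells vs 0.2% DMSO.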

For experiment [9], the system named is Brachyury (BRA) Protein Expression, TBXT (gene 6862). Nature of the experiment: CCTE_Deisenroth_DEVTOX-GLR_Endo_BRA: CCTE's DevTox GLR-Endo Assay Evaluation of Brachyury (BRA) Protein Expression, Deisenroth Lab (AID 2284417). In outline:
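Endpoint is the fraction of BRA reporter-positive cells over total nuclei, corrected by subtracting the 0.2% DMSO value. Chemicals (1 nM - 200 uM, 10 points) were dosed twice during 48 h differentiation of RUES2-GLR cells, read by imaging.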

What is called AC50 is the midpoint of the concentration-response curve, whichever way the signal moves.

Activity calls are given as the source filed them. The calls were made as follows: active = hit-call score of the fitted dose curve at least 0.9, where 1 is the maximum; inactive = score below 0.9.

As for `C[N+](C)(C)CCCNS(=O)(=O)C(F)(F)C(F)(F)C(F)(F)C(F)(F)C(F)(F)C(F)(F)C(F)(F)C(F)(F)F`, the outcome in [1], in experiment [2], in experiment [3], in experiment [5] and in experiment [6] was inactive. Moreover, the AC50 in [4] is 50.1 µM (active); in experiment [7], 26.2 µM (active).

As for `O=C(O)C(F)(F)C(F)(F)C(F)(F)C(F)(F)C(=O)O`, the outcome in [1], in experiment [2], in [3], in experiment [4], in experiment [5] and in experiment [6] was inactive. Further, the call in [7] was inactive.

Take `CC1(C)[C@@H]2CC[C@@]1(C)C(=O)C2`: the outcome in [8] and in experiment [9] was inactive.
